In PubChem BioAssay AID651719 (The Scripps Research Institute Molecular Screening Center, 2012):
Screen size: about 360,000 compounds; about 1,600 (0.44%) were called active.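 How the source made its calls: active means inhibition above the screen-wide average plus 3 SD (cut at about 13% in these data); inactive means the rest.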 For the sample, actives were picked, then their nearest neighbours and some compounds at random.

target: Galanin receptor type 3 (Homo sapiens) (UniProt O60755); experiment: blockers of human galanin receptor 3 – cell-based, fluorescence readout, primary screen (AID 651719); conditions: HEK293 GalR3-CNG cAMP membrane potential fluorescence; at 3 µM; stronger effect = higher value;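 further: forskolin and galanin both at EC90 stimulate the cells; cAMP rise reported by CNG channel membrane potential dye signal; 0% = forskolin plus galanin with DMSO and 100% = forskolin alone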
Sequence (O60755 1-299 limits assumed): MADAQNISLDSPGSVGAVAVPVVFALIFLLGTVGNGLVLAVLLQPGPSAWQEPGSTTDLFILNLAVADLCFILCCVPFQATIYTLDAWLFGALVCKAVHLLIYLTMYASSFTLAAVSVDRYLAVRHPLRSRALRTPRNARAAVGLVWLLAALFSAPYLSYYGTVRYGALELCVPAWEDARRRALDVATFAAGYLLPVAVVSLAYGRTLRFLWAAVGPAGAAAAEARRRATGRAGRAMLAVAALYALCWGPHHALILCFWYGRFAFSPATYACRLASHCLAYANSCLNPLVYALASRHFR

Structure (SMILES)	inhibition
COC(=O)C1=C(c2cc3ccccc3s2)C[C@@H]2CC[C@H]1N2C(=O)NCCO	-2.95% (inactive)
O=S(=O)(c1ccccc1)N1CCC2CCNC2C1 (stereo not given)	-5.66% (inactive)
O=c1c2ccccc2nc(-c2ccccc2)n1-c1ccccn1	-5.42% (inactive)
C[C@]12CC[C@H](O)C[C@H]1CC[C@@H]1C2CC[C@]2(C)[C@@H](C3=CC(=O)OC3)[C@@H](O)C[C@]12O (stereo not given in full)	30.2% (active)
COc1ccc2c(c1)[C@@]13CCCCC1[C@@H](C2)NCC3 (stereo not given in full)	-3.82% (inactive)
COC(=O)C1=C(c2cc3ccccc3s2)C[C@@H]2CC[C@H]1N2C(=O)NC(C)C	-4.53% (inactive)
COc1ccc(-n2c(-c3ccccc3)nc3ccccc3c2=O)cc1	16.9% (active)
CCN(CC)C(=O)c1ccc(NC(=O)c2cc(-n3cnnc3)ccc2Cl)cc1	-1.92% (inactive)
COc1cc(OC)cc(C(=O)NCCN2CCC3(CC2)C(=O)NCN3c2ccccc2)c1	-6.02% (inactive)
CCC(C)NC1(c2ccccc2)CCCCC1 (stereo not given)	-2.56% (inactive)
Cc1cc(N2CCNC[C@@H]2C)ccc1N1CC[C@H](O)C1	-7.28% (inactive)
CCOC(=O)[C@]12Cc3ccccc3[C@H]1N(C1CCCCC1)C(=O)c1cc(OC)ccc12	-8.42% (inactive)
COc1ccc(CN2CCN(c3ccccc3F)CC2)c(OC)c1	-4.46% (inactive)
CS(=O)(=O)N1CCC2CCNC2C1 (stereo not given)	0.87% (inactive)
CC12CCC(O)CC1CCC1C2CCC2(C)C(C(=O)CC(O)C(F)(F)F)CCC12 (stereo not given)	-1.5% (inactive)
Brc1ccc2c(c1)CNCc1cnnn1-2	-5.56% (inactive)
CCCCCCCCCCCCn1ccc(=N)cc1	75.6% (active)
COC(=O)C1=C(c2cc3ccccc3s2)C[C@@H]2CC[C@H]1N2C(=O)NCc1cccc2ccccc12	17.8% (active)
Clc1ccc([C@@H]2CC3CCC2N3)cn1 (stereo not given in full)	-3.43% (inactive)
CCCC(C)n1[nH]c(=O)c2c1NC(=O)CSC2c1ccc(OC)c(OC)c1 (stereo not given)	-3.1% (inactive)
COC1C(O)C(C)OC(OC2CCC3(C=O)C(CCC4C3CCC3(C)C(C5=CC(=O)OC5)CCC43O)C2)C1O (stereo not given)	43% (active)
O=c1[nH]c(=O)n(-c2ccccc2)c(O)c1C=NC12CN3CN(CN(C3)C1)C2	5.15% (inactive)
Cc1ccc(-n2c(-c3ccc([N+](=O)[O-])cc3)nc3ccccc3c2=O)cc1	-3.3% (inactive)
C/C=C/CC1(CC)C(=O)NC(=S)NC1=O	-12.8% (inactive)
CCN(CC)C(=O)[C@@H]1C=C2c3cccc4[nH]c(Br)c(c34)C[C@H]2N(C)C1	-11% (inactive)
